Results filed as inconclusive are left out. A number with no mark means an inactive call. Active and inactive are the calls of the source. Calls come from the whole dose curve; as a rule, active = well fitted cell-killing curve with a large enough effect; inconclusive = small, poorly fitted or top-dose-only effect, or effect the other way; inactive = no such curve, though single readings can be large or run the other way.
Potency is the fitted concentration of half-maximal effect.

This assay is described as follows: Viability qHTS for spleen associated tyrosine kinase inhibitor (SYKi) naive MV4-11 cells (AID 1963823). Note: nearly all actives have a fitted effect of over 40% in size. The note with it: MV4-11 AML viability, CellTiter-Glo luminescence, 72 h; series mostly up to 45 µM; viability (% of control): at the top concentration. An outline of the steps: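 qHTS, SYK inhibitor-naive MV4-11; 500 cells/well; 72 hr compound exposure, 37 C; CellTiter-Glo added, 10 min RT; luminescence read.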
On the technique in general: In qHTS, concentration-response curves come from the screen itself.
As to `CN1CCC(c2c[nH]c3ccc(NC(=O)c4ccc(F)cc4)cc23)CC1`, the “viability (% of control)” value was 63%. As for `C[C@@H]1CC[C@@]23CC[C@]4(C)[C@@](C=CC5[C@@]6(C)CC[C@H](O)C(C)(C)C6CC[C@]54C)(OC2=O)C3[C@H]1C` (stereo not given in full), the “viability (% of control)” value was 47.6% [at 17.3 µM]. On to `C=C1C[C@]23C[C@H]1CC[C@H]2[C@]1(C)CCC[C@@](C)(C(=O)O)[C@H]1[C@@H]3C(=O)O`, for which the “viability (% of control)” value is 67.2%. For `CCC(C)C1NC(=O)C2CCCN2C(=O)C(C(C)C)NC(=O)c2ccccc2NC(=O)C(Cc2ccc(O)cc2)NC(=O)C(C)NC(=O)C(C(C)O)NC1=O` (stereo not given), the “viability (% of control)” value was 71.8% [at 17.3 µM].

For the compound `CC1CCC2C(C)(C)C(O)C(O)CC2(C)C12Cc1c(O)cc(CO)c(C=O)c1O2` (stereo not given), the “viability (% of control)” value is 5.88% [at 17.3 µM]. For the compound `CCN(CC)CCCCNc1ncc2cc(-c3c(Cl)cccc3Cl)c(NC(=O)NC(C)(C)C)nc2n1`, the Potency was 0.517 µM (active).

For the compound `Cc1cc(O)c(C(C)C)cc1Cl`, the “viability (% of control)” value was 68.3%. For the compound `NC(=O)Nc1cc(-c2cccc(F)c2)sc1C(=O)NC1CCCNC1` (stereo not given), the “viability (% of control)” value is 5.4%.

On to `CC(=O)NCCNc1cc(Cl)nn2c(-c3cccc(S(=O)(=O)N(C)C)c3)c(C)nc12`, for which the Potency is 1.46 µM (active). For `COc1c2c(c(C)c3c1C(=O)OC3)OC1(C)CC(O)C34OC(O)(CCC3(C)C1C2)OC4(C)C` (stereo not given), the “viability (% of control)” value was 63.9% [at 17.3 µM]. As to `COc1ccc(NC(=O)c2ccc(-c3ccc(-c4nnc(C)o4)cc3C)cc2)cc1N1CCN(C)CC1`, the Potency is 23.1 µM (active). Turning to `CC(=O)O[C@@H]1C(=O)C(C)=C(CCC(C)CC(=O)O)[C@@]2(C)CCCC(C)(C)C12` (stereo not given in full), the “viability (% of control)” value is 69.3%. As to `c1ccc(-c2[nH]ncc2-c2ccnc3ccccc23)nc1`, the “viability (% of control)” value was 76.1%. In the case of `CC1=CCC2C(C)(CO)CCCC2(CO)C1CO` (stereo not given), the “viability (% of control)” value was 70.5%. Take `C=C(COC(=O)CC(C)C)C1Cc2cc(C(C)=O)ccc2O1` (stereo not given): the “viability (% of control)” value was 63.5%. Regarding `N#CC(CCCN1CCN(/N=C/c2cccnc2)CC1)(c1ccccc1)c1ccccc1`, the Potency is 2.06 µM (active). Take `C=C1[C@H]2CCC3[C@]4(C)CCC[C@@](C)(C(=O)O)C4CC[C@]3(C2)[C@H]1OC(C)=O` (stereo not given in full): the “viability (% of control)” value was 72.9%. For the compound `CNCCC(Oc1ccc(C(F)(F)F)cc1)c1ccccc1` (stereo not given), the Potency was 18.8 µM (active). For the compound `C[C@@H]1O[C@@H](O[C@H]2[C@H](O[C@H]3[C@H](O[C@H]4CC[C@@]5(C=O)C(CC[C@]6(C)C5CC=C5C7CC(C)(C)C[C@@H](O)[C@]7(C)CC[C@]56C)C4(C)C)O[C@H](C(=O)O)[C@@H](O)[C@@H]3O)OC[C@@H](O)[C@@H]2O)[C@H](O)[C@H](O)[C@H]1O` (stereo not given in full), the viability (% of control) was 85.7% [at 9.25 µM]. `COc1ccc(CC(NC(C)=O)C(=O)O)cc1` (stereo not given): the “viability (% of control)” value is 97.3%.

`COC1C(O)C(OC2CCC3(C)C(CCC45CCC6C7(COC(=O)C7)OC4(O)C6(C)CCC35)C2)OC(C)C1OC1OC(CO)C(OC2OC(CO)C(O)C(O)C2O)C(O)C1O` (stereo not given): the Potency was 3.9 µM (active). Regarding `C=C1CCC2C(C)(COC(C)=O)CCCC2(C)C1CCC(C)CC(=O)O` (stereo not given), the “viability (% of control)” value was 72.8%.

Take `CC1(C)CCC(C)(C)c2cc3c(cc21)Sc1ccccc1N=C3c1ccc(C(=O)O)cc1`: the “viability (% of control)” value was 63.5%. Take `C=CC(C)(O)CC/C=C(/C)COC(=O)C(C)C1CCC(C)(C=C)O1` (stereo not given): the “viability (% of control)” value was 60.9%. On to `COC1C(CO)OC(n2cnc3c(=O)[nH]cnc32)C1O` (stereo not given), for which the “viability (% of control)” value was 76.2%. On the same count and under the same terms, as for `Nc1nc2c(cnn2CCCc2ccc(O)cc2)c2nc(-c3ccco3)nn12`, the figure is 73.2%.

As to `CC1=CC(=O)[C@]2(O[C@@H]3O[C@@H](C)[C@H](O)[C@@H](O)[C@H]3O)C=CO[C@@H](O[C@@H]3O[C@H](CO)[C@@H](O)[C@H](O)[C@H]3O)[C@H]12`, the “viability (% of control)” value was 73.2% [at 17.3 µM]. In the case of `CCOC(=O)OCC/C(SC(=O)OCC)=C(\C)N(C=O)Cc1cnc(C)nc1N`, the “viability (% of control)” value was 51.5%. On to `Cc1cc(O[C@@H]2O[C@H](COC(=O)CC(=O)O)[C@@H](O)[C@H](O)[C@H]2O)c(C(C)C)cc1O`, for which the “viability (% of control)” value is 79% [at 17.3 µM]. On to `CC(=O)c1c(C)cc(O)cc1O[C@@H]1O[C@H](CO)[C@@H](O)[C@H](O)[C@H]1O`, for which the “viability (% of control)” value is 63.7%.

Regarding `CCn1c(=O)c2cc(C(N)=O)c(N)nc2n(C2CC2)c1=O`, the “viability (% of control)” value is 77.1%. As to `C=C1C(=O)O[C@@H]2[C@H]1CCC(C)=C(CCC(=O)O)[C@@]2(C)O`, the Potency is 9.2 µM (active).

With `CCc1c(-c2ccccc2)c(-c2ccccc2)nn1-c1ccccc1-c1cccc(OCC(=O)O)c1`, the “viability (% of control)” value is 91.2%. On to `C=C(C)C(=O)OC1CC(CO)CCC/C(CO)=C/C2OC(=O)C(=C)C21` (stereo not given), for which the Potency was 1.61 µM (active). `COc1cc(/C=C/C(=O)O[C@@H]2O[C@H](CO)[C@@H](O)[C@H](O)[C@H]2O)ccc1O`: the “viability (% of control)” value is 76.2%. `COc1c/c(=C2\C=c3ccccc3=N2)[nH]/c1=C\c1[nH]c(C)cc1C`: the Potency is 5.17 µM (active).

With `Cc1ccc(Cl)cc1N(CC(=O)Nc1c(F)cccc1F)S(C)(=O)=O`, the Potency was 5.17 µM (active).

For `C=CC(C)(C)c1[nH]c2ccccc2c1C1=C(O)C(=O)C(c2c[nH]c3c(CC=C(C)C)cccc23)=C(O)C1=O`, the Potency was 18.4 µM (active). Regarding `COc1cc2c(cc1OC)C(C(C(=O)N(CCc1ccc(OC)c(OC)c1OC)CCc1ccc(OC)c(OC)c1OC)c1ccccc1)=NCC2` (stereo not given), the Potency was 15 µM (active). `CC1[C@@H](O)[C@@H](O)C2[C@]3(C)C(C[C@H]4OC(=O)[C@H](O)[C@]1(O)[C@@]24C)C(C)(O)C[C@H](O)[C@H]3O` (stereo not given in full): the “viability (% of control)” value was 90% [at 17.3 µM].

For the origin of these results see PubChem BioAssay (NCATS).
